Test results published in PubChem BioAssay (NCATS).
Inconclusive results are not listed. Activity calls are given as the source filed them. The call rests on the fitted dose curve; in most records, active means well fitted cell-killing curve with a large enough effect; inconclusive means small, poorly fitted or top-dose-only effect, or effect the other way; inactive means flat fitted curve, though single readings scatter.

Tests used:
Test in all cases: Primary qHTS to identify gynecologic anti-cancer compounds using libraries of approved drugs and bioactive compounds (AID 1345084); further: nearly all actives have a fitted effect of over 55% in size
C33A = conditions: Gynecologic cancer cell panel viability, ATPlite luminescence, 48 h; series mostly up to 57.5 µM
Method in brief: (§1)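 Five-point cytotoxicity, 48 h drug exposure at 37 C, 5% CO2, on cells seeded 16 h beforehand. ATP content read by ATPlite luminescence.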

CAOV3 = conditions: Gynecologic cancer cell panel viability, ATPlite luminescence, 48 h; series mostly up to 57.5 µM
Method in brief: as §1

CASKI = conditions: Gynecologic cancer cell panel viability, ATPlite luminescence, 48 h; series mostly up to 57.5 µM
Method in brief: as §1

Es-2 = conditions: Gynecologic cancer cell panel viability, ATPlite luminescence, 48 h; series mostly up to 57.5 µM
Method in brief: as §1

HeLa = conditions: Gynecologic cancer cell panel viability, ATPlite luminescence, 48 h; series mostly up to 57.5 µM
Method in brief: as §1

Hek293T = conditions: Gynecologic cancer cell panel viability, ATPlite luminescence, 48 h, control line for the selectivity index; series mostly up to 57.5 µM
Method in brief: as §1

OV90 = conditions: Gynecologic cancer cell panel viability, ATPlite luminescence, 48 h; series mostly up to 57.5 µM
Method in brief: as §1

SKOV3 = conditions: Gynecologic cancer cell panel viability, ATPlite luminescence, 48 h; series mostly up to 57.5 µM
Method in brief: as §1

Tov-21-G = conditions: Gynecologic cancer cell panel viability, ATPlite luminescence, 48 h; series mostly up to 57.5 µM
Method in brief: as §1

Tov112D = conditions: Gynecologic cancer cell panel viability, ATPlite luminescence, 48 h; series mostly up to 57.5 µM
Method in brief: as §1

JEG-3 = conditions: Gynecologic cancer cell panel viability, ATPlite luminescence, 48 h; series mostly up to 57.5 µM
Method in brief: as §1

PA-1 = conditions: Gynecologic cancer cell panel viability, ATPlite luminescence, 48 h; series mostly up to 57.5 µM
Method in brief: as §1
On the % scale 0 is the no-effect control and ±100 the full control effect.

COc1ccc2c(NC(=O)Nc3cccc(C(F)(F)F)n3)ccnc2c1
inactive: Potency (C33A) | Potency (CAOV3) | Potency (CASKI) | Potency (Es-2) | Potency (HeLa) | Potency (Hek293T) | Potency (OV90) | Potency (SKOV3) | Potency (Tov-21-G) | Potency (Tov112D)

C=CC(C)(O)CC/C=C(\C)C(=O)OC1C(O)C(CO)OC(OC(=O)C23CCC(C)(C)CC2C2=CCC4C5(C)CCC(OC6OC(COC7OCC(OC(C)=O)C(O)C7OC7OC(COC(C)=O)C(O)C(O)C7OC(C)=O)C(O)C(O)C6OC6OCC(O)C(O)C6O)C(C)(C)C5CCC4(C)C2(C)C(O)C3O)C1OC1OCC(OC2OCC(O)C(OC3OCC(O)C(O)C3O)C2O)C(O)C1O (stereo not given)
inactive: activity change, negative = cytotoxicity (C33A) -0.479% [at 6.55 µM] | activity change, negative = cytotoxicity (CAOV3) -0.149% [at 6.55 µM] | activity change, negative = cytotoxicity (CASKI) -8.72% [at 6.55 µM] | activity change, negative = cytotoxicity (Es-2) -2.99% [at 6.55 µM] | activity change, negative = cytotoxicity (HeLa) -14% [at 6.55 µM] | activity change, negative = cytotoxicity (Hek293T) -1.14% [at 6.55 µM] | activity change, negative = cytotoxicity (JEG-3) -2.85% [at 6.55 µM] | activity change, negative = cytotoxicity (SKOV3) 0.6% [at 6.55 µM] | activity change, negative = cytotoxicity (Tov-21-G) -26.1% [at 6.55 µM]

CCOC(=O)C1=Cc2ccc(C(F)(F)C(F)(F)F)cc2N=C(N)C1
inactive: Potency (C33A) | Potency (CAOV3) | Potency (CASKI) | Potency (Es-2) | Potency (HeLa) | Potency (Hek293T) | Potency (OV90) | Potency (PA-1) | Potency (SKOV3) | Potency (Tov-21-G) | Potency (Tov112D)

CCC(=C(c1ccc(OCCN2CCCC2)cc1)c1ccc(OCCN2CCCC2)cc1)c1ccccc1
inactive: Potency (C33A) | Potency (CAOV3) | Potency (CASKI) | Potency (Es-2) | Potency (HeLa) | Potency (Hek293T) | Potency (JEG-3) | Potency (Tov-21-G) | Potency (Tov112D)

C[C@H]1CO[C@@H]2Cn3cc(C(=O)NCc4ccc(F)cc4F)c(=O)c(O)c3C(=O)N12
inactive: Potency (C33A) | Potency (CAOV3) | Potency (CASKI) | Potency (Es-2) | Potency (HeLa) | Potency (Hek293T) | Potency (OV90) | Potency (PA-1) | Potency (SKOV3) | Potency (Tov112D)

CC(C)C[C@H](CO)Nc1nc(S[C@@H](C)c2ccccc2)nc2nc(N)sc12
inactive: Potency (C33A) | Potency (CAOV3) | Potency (CASKI) | Potency (Es-2) | Potency (HeLa) | Potency (Hek293T) | Potency (OV90) | Potency (PA-1) | Potency (SKOV3) | Potency (Tov-21-G) | Potency (Tov112D)

CN1CCN(S(=O)(=O)c2ccc(-c3cnc(N)c(C(=O)Nc4cccnc4)n3)cc2)CC1
inactive: Potency (C33A) | Potency (CAOV3) | Potency (CASKI) | Potency (Es-2) | Potency (HeLa) | Potency (Hek293T) | Potency (OV90) | Potency (Tov112D)

NC(N)=NC(=O)c1cnn(-c2cccc3ncccc23)c1C1CC1
inactive: Potency (C33A) | Potency (CAOV3) | Potency (CASKI) | Potency (Es-2) | Potency (HeLa) | Potency (Hek293T) | Potency (JEG-3) | Potency (PA-1) | Potency (Tov-21-G) | Potency (Tov112D)

O=C(NO)c1ccc(CC(=O)N(CCO)c2ccccc2)cc1
inactive: Potency (C33A) | Potency (CAOV3) | Potency (CASKI) | Potency (Es-2) | Potency (HeLa) | Potency (Hek293T) | Potency (OV90) | Potency (Tov-21-G) | Potency (Tov112D)

C=CC(C)(C)C12CC3C(=O)N4C(CC5(C(C)(C)C=C)c6ccccc6NC45)C(=O)N3C1Nc1ccccc12 (stereo not given)
inactive: Potency (C33A) | Potency (CAOV3) | Potency (CASKI) | Potency (Es-2) | Potency (HeLa) | Potency (Hek293T) | Potency (OV90) | Potency (PA-1) | Potency (SKOV3) | Potency (Tov-21-G) | Potency (Tov112D)

Cc1cc(CS(=O)(=O)c2ccccc2)cc(OCc2ccc(CN3CCCC3CO)cc2)c1 (stereo not given)
inactive: Potency (C33A) | Potency (CAOV3) | Potency (CASKI) | Potency (Es-2) | Potency (HeLa) | Potency (Hek293T) | Potency (JEG-3) | Potency (PA-1) | Potency (Tov-21-G) | Potency (Tov112D)

N#Cc1cnc2c(Cl)cc(NCc3cn(CCN4CCCCCC4)nn3)cc2c1Nc1ccc(F)c(Cl)c1
inactive: Potency (C33A) | Potency (CAOV3) | Potency (CASKI) | Potency (Es-2) | Potency (HeLa) | Potency (Hek293T) | Potency (JEG-3) | Potency (Tov-21-G) | Potency (Tov112D)

CC(O)C(C)n1ncn(-c2ccc(N3CCN(c4ccc(OCC5COC(Cn6cncn6)(c6ccc(Cl)cc6Cl)O5)cc4)CC3)cc2)c1=O (stereo not given)
inactive: Potency (C33A) | Potency (CAOV3) | Potency (CASKI) | Potency (Es-2) | Potency (HeLa) | Potency (Hek293T) | Potency (PA-1) | Potency (SKOV3) | Potency (Tov-21-G) | Potency (Tov112D)

C=C1C(=O)O[C@@H]2/C=C(\C)CC/C=C(\C)CC[C@@H]12
inactive: Potency (C33A) | Potency (CAOV3) | Potency (CASKI) | Potency (Es-2) | Potency (HeLa) | Potency (Hek293T) | Potency (OV90) | Potency (SKOV3) | Potency (Tov112D)

O=C(Nc1ccc(CN2CCOCC2)cc1)c1ccc(-c2cccc(Cl)c2)o1
inactive: Potency (C33A) | Potency (CAOV3) | Potency (CASKI) | Potency (Es-2) | Potency (HeLa) | Potency (Hek293T) | Potency (JEG-3) | Potency (Tov-21-G) | Potency (Tov112D)

CCc1cccc(CC)c1-n1c(C=C(C)C)c(C(=O)N2CCNCC2)cc(-c2nc(-c3ccc(C(F)(F)F)cc3)cs2)c1=O
inactive: Potency (C33A) | Potency (CAOV3) | Potency (CASKI) | Potency (Es-2) | Potency (HeLa) | Potency (Hek293T) | Potency (JEG-3) | Potency (PA-1) | Potency (Tov-21-G) | Potency (Tov112D)

CO[C@H]1C[C@@H]2CC[C@@H](C)[C@@](O)(O2)C(=O)C(=O)N2CCCC[C@H]2C(=O)O[C@H]([C@@H](C)C[C@@H]2CC[C@@H](O)[C@H](OC)C2)CC(=O)[C@H](C)/C=C(\C)[C@@H](O)[C@@H](OC)C(=O)[C@H](C)C[C@H](C)/C=C/C=C/C=C/1C
inactive: Potency (C33A) | Potency (CAOV3) | Potency (CASKI) | Potency (Es-2) | Potency (HeLa) | Potency (Hek293T) | Potency (JEG-3) | Potency (SKOV3) | Potency (Tov112D)

C=C1C(=O)OC2CC(C)C(CCC(C)O)=CCC12 (stereo not given)
inactive: Potency (C33A) | Potency (CAOV3) | Potency (CASKI) | Potency (Es-2) | Potency (HeLa) | Potency (Hek293T) | Potency (OV90) | Potency (PA-1) | Potency (Tov-21-G) | Potency (Tov112D)

COc1cccc(NCCC2(c3ccccc3)CC(C)(C)OC(C)(C)C2)c1
inactive: Potency (C33A) | Potency (CAOV3) | Potency (CASKI) | Potency (Es-2) | Potency (HeLa) | Potency (Hek293T) | Potency (OV90) | Potency (PA-1) | Potency (SKOV3) | Potency (Tov-21-G) | Potency (Tov112D)
